Screening results from PubChem.
The list is not random: actives were taken first. Their share in the collection is about 11%.
AMA1 RON2 block: disrupts binding of P. falciparum AMA1 to RON2. Potency, µM (highest dose often 58.2 µM), usual class: inhibitors. actives 0.2% (n = 360,000). AlphaScreen AMA1-biotinylated RON2 peptide binding. AID 720542; further: nearly all actives have a fitted effect of over 45% in size
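AMA1 (3D7) with his tag at 25 nM final met compounds first, then biotinylated RON2 peptide at 25 nM; detection used donor plus acceptor beads, 10 µg/mL apiece, read by AlphaScreen after 30 min at room temperature.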
Pf growth 48h: inhibits P. falciparum growth in the first generation, 48 h; P. falciparum luciferase growth in erythrocytes, 48 h; Potency, µM (highest dose often 28.7 µM), hits mostly inhibitors; actives 5.9% (n = 310,000); AID 504832
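Cell-based growth assay: transgenic P. falciparum expressing firefly luciferase, cultured in red cells within RPMI 1640 containing 0.5% w/v Albumax, 24 mM bicarbonate and gentamycin. A drop in luciferase activity indicates inhibition.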
HCV inhibitor: HCV inhibition; AID 651820; Huh7.5.1 HCVcc-Cre infection, luciferase reporter, 44 h; actives 3.4% (n = 340,000); Potency, µM (top dose mostly 41.8 µM), actives largely listed as inhibitors
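Infectious HCV cell culture screen: compound-treated cells (1,000/well, pre-plated 4 h) are infected with HCVcc-Cre at roughly 0.5 moi and grown 44 h. Infection is quantified by luciferase signal after 15 min substrate incubation at room temperature.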
Pf growth 96h: P. falciparum growth inhibition at 96 hour, primary screen for plastid delayed-death inhibitors; P. falciparum luciferase reporter growth, 96 h; actives 6.9% (n = 320,000); Potency, µM (top dose mostly 28.7 µM), hits mostly inhibitors
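Two parasite generations (96 h, 37 C, 5% CO2) of compound exposure in infected erythrocytes (0.05% parasitemia, 2% hematocrit). Luciferase-reporter P. falciparum; decreased luminescence indicates inhibited growth, aimed at apicoplast-acting delayed death.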
Large screens that a line does not name were inactive. The call rests on the fitted dose curve; in most records, active means well fitted curve in the direction sought with a large enough effect; inconclusive means small, poorly fitted or top-dose-only effect, or another doubt; inactive means no such curve, though single readings can be large; an effect the other way counts as inactive or inconclusive.

O=C1C(Cc2ccccc2)Nc2ncnc(N3CCCCC3)c2N1Cc1ccc(Cl)cc1 (centres undefined)	Pf growth 48h 12µM, Pf growth 96h 12µM
CCc1ccccc1N(C(=O)CCC(=O)Nc1cc(C)on1)C(C(=O)NC1CCCC1)c1ccco1 (centres undefined)	Pf growth 48h 9.3µM, HCV inhibitor inconclusive
CC(C)NC(=O)c1c(O)c2ccccc2[nH]c1=O	Pf growth 48h 10µM, HCV inhibitor inconclusive, Pf growth 96h 4.1µM
CCC(OC(C)=O)c1cc2c(cc1[N+](=O)[O-])OCCO2 (centres undefined)	Pf growth 96h inconclusive
CCOc1ccc(NC(=O)CSc2nnc(-c3ccccc3Cl)n2Cc2ccco2)cc1	Pf growth 48h inconclusive, HCV inhibitor inconclusive, Pf growth 96h 0.0329µM
CCN1CCN(c2nc(C)nc3c2sc(=S)n3C)CC1	HCV inhibitor inconclusive, Pf growth 96h 3.7µM
CCc1cccc(OCCOC(=O)CNS(=O)(=O)c2ccc(NC(C)=O)cc2)c1	none
COc1cccc(OC)c1C(=O)NC(=S)Nc1ccc(S(=O)(=O)Nc2nccs2)cc1	Pf growth 48h 13µM
CCOC(=O)C1(C)CCCCN1C(=O)c1cccc(Cl)c1 (centres undefined)	none (no result: Pf growth 48h, HCV inhibitor, Pf growth 96h)
COC(=O)c1ccccc1NC(=O)/C=N/O	HCV inhibitor inconclusive (no result: Pf growth 96h)
CC1(C)C[C@H]2C3=CCC4[C@@]5(C)CC[C@H](O)[C@](C)(CO)C5CC[C@@]4(C)[C@]3(C)C[C@H]3O[C@@H]1[C@H](O)[C@]32CO (some centres undefined)	none
CC(C)S(=O)(=O)NC(=O)C1(C)CCN1C(=O)Cc1ccccc1 (centres undefined)	none (no result: Pf growth 48h, HCV inhibitor, Pf growth 96h)
Cc1ccc(SCC(=O)NNC(=O)CNC(=O)c2ccccc2F)cc1	none (no result: Pf growth 48h, Pf growth 96h)
CC/C(=N\N1CCCCCC1)c1c(O)n(-c2ccc(C)cc2)c(=O)[nH]c1=O	Pf growth 48h inconclusive, Pf growth 96h 2.08µM
COc1cc(S(=O)(=O)N2CCCCC2)ccc1NC(=O)c1ccccc1Cl	Pf growth 48h 9.28µM
CC(C)(C)NC[C@H](O)COc1cccc2c1C[C@@H](O)[C@@H](O)C2	Pf growth 96h inconclusive (no result: AMA1 RON2 block, HCV inhibitor)
Cc1cc(Br)ccc1NC(=O)c1sc2ncnc(N3CCN(c4ccccn4)CC3)c2c1C	Pf growth 48h inconclusive, HCV inhibitor inconclusive
COc1cccc2sc(Nc3nc4ccc(NC(C)=O)cc4s3)nc12	Pf growth 48h inconclusive, HCV inhibitor 4.5µM, Pf growth 96h inconclusive
COC(=O)c1ccccc1NC(=O)CNCCc1ccc(OC)c(OC)c1	none
N#Cc1cccc(S(=O)(=O)NCC(=O)NCc2ccc3c(c2)OCO3)c1	none
Cc1nnn(C23CC4CC(CC(CC(=O)Nc5cccc(F)c5)(C4)C2)C3)n1	Pf growth 48h inconclusive
CCCc1nc2nc(C)c(NS(=O)(=O)c3ccc(C4CCCCC4)cc3)c(=O)n2[nH]1	none
O=[N+]([O-])c1ccc(N=Nc2ccc(O)cc2O)cc1	HCV inhibitor inconclusive, Pf growth 96h 0.33µM (no result: Pf growth 48h)
CC1(C)Oc2ccc3ccc(=O)oc3c2/C(=C/Nc2ccccc2)C1=O	HCV inhibitor 10µM (no result: Pf growth 48h)
O=CC(=Cc1ccccc1)c1ccccc1	none (no result: Pf growth 48h, HCV inhibitor, Pf growth 96h)
NNc1ccc(S(=O)(=O)N2CCCCC2)cn1	Pf growth 48h inconclusive, HCV inhibitor inconclusive
Cc1cc(C)c(/C=N/NC(=O)c2nnn(-c3nonc3N)c2CN2CCC(C)CC2)c(C)c1	Pf growth 48h inconclusive, HCV inhibitor inconclusive
COC(=O)c1cc2sc(Cl)cc2n1CC(=O)Nc1ccc(OC)c(OC)c1OC	Pf growth 48h 0.41µM
Nc1c(C(=O)NCC2CCCO2)sc2nc3c(c(-c4ccco4)c12)CC/C3=C\c1ccco1 (centres undefined)	AMA1 RON2 block 8.9µM, Pf growth 48h inconclusive, HCV inhibitor inconclusive, Pf growth 96h inconclusive
CCc1nc2oc3cc(OC)ccc3c(=O)c2c(=O)n1Cc1ccco1	AMA1 RON2 block inconclusive, Pf growth 48h 12µM, Pf growth 96h inconclusive
CCCCCCCCCCn1ccc(=N)cc1	Pf growth 48h 0.21µM, HCV inhibitor 22µM, Pf growth 96h inconclusive
CC(=O)Nc1ccccc1OCC(=O)N(Cc1ccccc1)C(C)C	HCV inhibitor 16µM, Pf growth 96h inconclusive
Cc1ccc([C@H]2C(C(=O)O)=CC[C@@H](c3ccc4c(c3)OCO4)N2S(=O)(=O)c2ccc(C)cc2)cc1	none (no result: Pf growth 48h, Pf growth 96h)
CCCCNC(=O)C1(C)CCN1C(=O)c1cccnc1Oc1ccccc1 (centres undefined)	none (no result: Pf growth 48h, HCV inhibitor, Pf growth 96h)
COC(=O)c1cc(-n2cccc2)ccc1N1CCOCC1	none
COCc1cn(CC(=O)c2sc(NC(=O)C(C)(C)C)nc2C)nn1	none (no result: Pf growth 48h, HCV inhibitor, Pf growth 96h)
Cc1cc(OCC(=O)c2ccc(F)cc2)ccc1N1C(=O)CCC1=O	Pf growth 96h 9.3µM
CN(c1ccccc1)c1nc(N2CCCC2)nc(-n2ccnc2)n1	Pf growth 48h 5.2µM, HCV inhibitor inconclusive, Pf growth 96h inconclusive
Cc1ccc(-n2ncc(C(=O)N3CCN(C(=O)c4ccco4)CC3)c2C2CCN(C(=O)OC(C)(C)C)CC2)cc1C	Pf growth 48h 4.7µM
Cc1sc(NC(=O)c2ccco2)c(C(c2cccnc2)N2CCCC2)c1C (centres undefined)	Pf growth 48h 12µM, HCV inhibitor 13µM, Pf growth 96h 10µM
CC1CCN(C(=O)C2CCN(S(=O)(=O)c3cc(Cl)ccc3Cl)CC2)CC1	Pf growth 96h inconclusive
Cn1c(NCCCO)nc2c1c(=O)n(Cc1ccccc1F)c(=O)n2C	none
COc1ccc([N+](=O)[O-])cc1N(CC(O)CN1CCCCC1)S(=O)(=O)c1ccccc1 (centres undefined)	none
C/C(=N\N1CCCCC1c1cccnc1)c1c(O)n(C2CCCCC2)c(=S)[nH]c1=O (centres undefined)	Pf growth 48h 9.3µM, HCV inhibitor inconclusive, Pf growth 96h 3.3µM
CCc1ccc(/C=N/n2c(C)cc(C)c(C#N)c2=O)cc1	Pf growth 48h 9.3µM, Pf growth 96h 1.7µM
CCCCC(=O)N(C)c1c(CC)nc2c(OCc3cccc(Cl)c3)cccn12	none (no result: Pf growth 48h, HCV inhibitor, Pf growth 96h)
CS(=O)(=O)Nc1ccc(C(=O)Nc2ccc(S(=O)(=O)Nc3nccs3)cc2)cc1	Pf growth 96h inconclusive (no result: HCV inhibitor)
CCC(=O)c1ccc(N2CCN(C(=O)c3cc([N+](=O)[O-])ccc3N3CCN(C)CC3)CC2)c(F)c1	Pf growth 48h inconclusive, HCV inhibitor inconclusive, Pf growth 96h 9.28µM
Cc1cc(NC(=O)CCC(=O)N(Cc2ccco2)C2(C(=O)NC3CCCCC3)CCCC(C)C2)no1 (centres undefined)	Pf growth 96h inconclusive
